# Laboratory results: PubChem BioAssay (NCATS)
# Inconclusive results are not listed. Values without a mark were called inactive. The source made the active and inactive calls. The call rests on the fitted dose curve; in most records, active means well fitted inhibition curve with a large enough effect; inconclusive means small, poorly fitted or top-dose-only effect; inactive means flat fitted curve, though single readings scatter.
# Tested on: CP329
# Test: qHTS profiling for inhibitors of Plasmodium falciparum proliferation (AID 504749); further: nearly all actives have a fitted effect of over 60% in size;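 on activity, negative = inhibition: 0% = DMSO vehicle and full inhibition = artemisinin control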
# Conditions: P. falciparum in erythrocytes, SYBR Green DNA, 72 h; series mostly up to 28.7 µM; activity, negative = inhibition: at the top concentration
# How it was run: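 Three-day growth assay of blood-stage parasites in erythrocytes (0.3% parasitemia, 2.5% hematocrit) at 37 C, 5% CO2, quantified by SYBR Green DNA staining after overnight detergent lysis.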
# Potency means the concentration at half of the fitted maximal effect.
Structure (SMILES),"activity, negative = inhibition",Potency
C=C(C)C1CC=C(C)CC1 (centres undefined),0.928%,–
F[Si-2](F)(F)(F)(F)F,1.54%,–
CC1=CC(=O)NS(=O)(=O)O1,5.93%,–
O=C(O)c1ccc(OCCn2ccnc2)cc1,-0.0271%,–
CO,-0.969%,–
C[C@H](CCC(=O)O)[C@H]1CC[C@H]2[C@@H]3CC[C@@H]4C[C@H](O)CC[C@]4(C)[C@H]3C[C@H](O)[C@]12C,-0.725%,–
CC1=CC(=C(c2ccc(N)cc2)c2ccc(N)cc2)C=CC1=N,–,4.78 µM (active)
O=C(/C=C/c1cccc(F)c1)NC1CC1,0.944%,–
CC(CC=O)CCCC(C)(C)O (centres undefined),4.93%,–
CC(C)O,2.25%,–
CCCc1ccc(C(=O)O)cc1,5.83%,–
O=C(O)Cc1cc(I)c(Oc2ccc(O)c(I)c2)c(I)c1,0.108% [at 12.8 µM],–
NCC[C@H](O)C(=O)N[C@@H]1C[C@H](N)[C@@H](O[C@H]2O[C@H](CN)CC[C@H]2N)[C@H](O)[C@H]1O[C@H]1O[C@H](CO)[C@@H](O)[C@H](N)[C@H]1O,1.95%,–
NC(=O)[C@@H]1CCCN1C(=O)[C@H](Cc1cnc[nH]1)NC(=O)[C@@H]1CCC(=O)N1,0.97%,–
OC[C@H]1O[C@@](CO)(O[C@H]2O[C@H](CO)[C@@H](O)[C@H](O)[C@H]2O)[C@@H](O)[C@@H]1O,-5.43%,–
Cc1c(Cl)cccc1Nc1ncccc1C(=O)O,3.88%,–
CC(/C=C/C=C(\C)C(=O)O[C@@H]1O[C@H](CO[C@@H]2O[C@H](CO)[C@@H](O)[C@H](O)[C@H]2O)[C@@H](O)[C@H](O)[C@H]1O)=C\C=C\C=C(C)\C=C\C=C(/C)C(=O)O[C@@H]1O[C@H](CO[C@@H]2O[C@H](CO)[C@@H](O)[C@H](O)[C@H]2O)[C@@H](O)[C@H](O)[C@H]1O,2.05%,–
CC(C)[C@@H](N)C(=O)O,2.37%,–
O=C(NCCNCC(O)COc1ccc(O)cc1)N1CCOCC1 (centres undefined),-4.13%,–
O=S(=O)(O)CC(S)CS (centres undefined),-0.44%,–

Structure (SMILES),"activity, negative = inhibition",Potency
NCCN,4.67%,–
O=S(=O)(O)CCCS(=O)(=O)O,-8.94%,–
O=C(Nc1ccc(O)cc1)c1ccccc1O,9.78%,–
CCOC(=O)c1cc(-c2ccccc2)nc2ccc(C)cc12,3.34%,–
C=CC(C)(O)CC/C=C(\C)CCC=C(C)C (centres undefined),1.4%,–
O=C(O)COc1ccccc1/C=N/NC(=O)c1ccncc1,1.2%,–
OC[C@H]1O[C@@H]2O[C@H]3[C@H](O)[C@@H](O)[C@@H](O[C@H]4[C@H](O)[C@@H](O)[C@@H](O[C@H]5[C@H](O)[C@@H](O)[C@@H](O[C@H]6[C@H](O)[C@@H](O)[C@@H](O[C@H]7[C@H](O)[C@@H](O)[C@@H](O[C@H]1[C@H](O)[C@H]2O)O[C@@H]7CO)O[C@@H]6CO)O[C@@H]5CO)O[C@@H]4CO)O[C@@H]3CO,-3.6%,–
CN=C1C=CC(=C(c2ccc(N(C)C)cc2)c2ccc(N(C)C)cc2)C=C1,–,0.757 µM (active)
CN(Cc1ccccc1)Cc1ccccc1,0.843%,–
O=C1NCCN1c1ncc([N+](=O)[O-])s1,-1.15% [at 12.8 µM],–
CC(=O)Oc1cc(C(F)(F)F)ccc1C(=O)O,4.83% [at 12.8 µM],–
O=[N+]([O-])c1c(Cl)cccc1-c1c[nH]cc1Cl,-0.594%,–
CC(=O)Nc1c(I)c(C(=O)O)c(I)c(N(C)C(C)=O)c1I,-1.13%,–
O=C1N=C2SCCN2C(=O)C1Cc1ccc(Cl)cc1 (centres undefined),-0.541%,–
O=C(O)Cc1nn(Cc2ccc(Br)cc2F)c(=O)c2ccccc12,-0.701%,–
CCC(C(=O)NC(N)=O)c1ccccc1 (centres undefined),6.82%,–
CC(CCc1ccc(O)cc1)NCC(O)c1ccc(O)cc1 (centres undefined),-5.65%,–
CC/C=C\C/C=C\C/C=C\C/C=C\C/C=C\CCCC(=O)O,0.796%,–
CC1(C)S[C@@H]2[C@H](NC(=O)C3(N)CCCCC3)C(=O)N2[C@H]1C(=O)O,-1.63%,–
